Compound activity deposited in PubChem BioAssay by The Scripps Research Institute Molecular Screening Center.
Hits are enriched below; roughly 3.5% of the tested compounds scored in any of these assays.
TEAD-YAP inh – TEAD-YAP interaction inhibition; actives 1.4% (n = 640,000); HEK-TIYL cells, TEAD-Gal4/YAP UAS-luciferase luminescence; inhibition, % at 9.12 µM; in the data active = inhibition above about 32%;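 note: 0% = median of test compound wells and 100% = reference inhibitor wells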
MITF primary – inhibitors of human MITF. actives 0.91% (n = 650,000). AlphaScreen MITF homodimerization, bead proximity signal. inhibition, % at 2.6 µM. O75030. AID 1259374; in the data active = inhibition above about 50%;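 note: 0% = vehicle wells with protein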
GPR151 ag – activates the human receptor GPR151; activation, % at 11.2 µM; PathHunter beta-arrestin GPR151 cells, luminescence; Q8TDV0; AID 1508602; actives 1% (n = 650,000); in the data active = activation above about 4.9%;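 note: 0% = median of compound wells and 100% = cells with positive control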
FBW7 act – human FBW7 E3 ligase activation, primary screen | AlphaScreen FBW7–phospho-cyclin E peptide binding, activator screen | normalized activity (activation), % at 26.1 µM | AID 1259310 | Q969H0 | actives 0.13% (n = 650,000); in the data active = normalized activity above about 1.9%;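 note: purified mutant Fbw7 with reduced substrate affinity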
Target sequence (Q969H0 whole entry, looked up): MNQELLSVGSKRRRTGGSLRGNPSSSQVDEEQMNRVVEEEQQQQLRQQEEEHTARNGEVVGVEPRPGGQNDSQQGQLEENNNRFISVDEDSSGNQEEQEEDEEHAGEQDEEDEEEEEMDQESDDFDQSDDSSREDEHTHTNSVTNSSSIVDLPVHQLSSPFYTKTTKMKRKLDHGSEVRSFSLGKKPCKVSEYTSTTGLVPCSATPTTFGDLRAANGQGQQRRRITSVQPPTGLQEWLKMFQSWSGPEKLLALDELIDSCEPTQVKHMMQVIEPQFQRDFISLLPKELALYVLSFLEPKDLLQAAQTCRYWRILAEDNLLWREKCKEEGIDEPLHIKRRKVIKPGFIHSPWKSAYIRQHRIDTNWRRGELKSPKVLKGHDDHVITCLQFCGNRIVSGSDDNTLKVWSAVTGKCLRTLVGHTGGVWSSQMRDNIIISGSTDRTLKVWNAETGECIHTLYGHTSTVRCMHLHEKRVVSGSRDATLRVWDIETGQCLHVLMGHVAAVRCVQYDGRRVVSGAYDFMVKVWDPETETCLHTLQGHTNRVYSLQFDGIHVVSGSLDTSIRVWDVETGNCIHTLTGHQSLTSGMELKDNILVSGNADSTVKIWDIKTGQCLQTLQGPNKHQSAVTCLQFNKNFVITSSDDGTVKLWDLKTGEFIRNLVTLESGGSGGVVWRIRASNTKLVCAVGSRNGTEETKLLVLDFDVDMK
* hit, by the source's call; ! = not active in a repeat.

SMILES | TEAD-YAP inh | MITF primary | GPR151 ag | FBW7 act
CCOc1cc(/C=C(/C#N)C(=O)Nc2ccc(O)cc2)ccc1OC | 44* | 8 | 0 | 0
COc1cc(C)c(/C=C2/C(=O)NC(=O)N(Cc3ccco3)C2=O)c(OC)c1 | 9 | 64* | -1 | 0
NC(=O)c1ccc(Nc2ncc(Cl)c(-c3ccccc3)n2)cc1 | -6 | 18 | 0 | 2.6*
O=C(Nc1nnc(SCC(=O)N2CCc3ccccc32)s1)c1c(F)cccc1Cl | 5 | -3 | 3 | 0
CC(=O)C1=C(C)Nc2ncnn2C1c1ccc(C)o1 (stereo not given) | 15 | 16 | 2 | 1
COC(=O)c1cc(C(=O)N2CCN(c3ccccc3OC)CC2)cc([N+](=O)[O-])c1 | 64* | -11 | 2 | 0
COc1ccc(-c2noc(N(C)CC(=O)N3CCN(c4cccc(Cl)c4)CC3)n2)cc1 | -4 | 0 | -1 | 0
COc1ccc(CCNc2ncnc3c2oc2ccccc23)cc1OC | 46* | 4 | 4 | 0
Cc1c(Cl)cccc1NC(=O)CSC1=C(C#N)C(c2ccco2)C2=C(CCCC2=O)N1 (stereo not given) | 38* | 49 | 1 | 0
COCCn1c(=O)n(CC(=O)N2CCC(C(N)=O)CC2)c2cccnc21 | 5 | 3 | -2 | 5.7*
CCOC(=O)c1c(-c2cnn(C)c2)ccc2cnc(Nc3ccc(-n4cnc(N5CCOCC5)n4)cc3)nc12 | 98* | 21 | -1 | 0
N=c1nc2n(c3ccccc13)Cc1ccccc1-2 | 71* | 7 | -1 | 0
O=C1NC(=O)N(c2ccccc2F)C(=O)/C1=C/c1ccc(I)o1 | 5 | 52* | 0 | 0
COc1ccc(C[C@@H]2NC(=O)[C@H]3CN(C(=O)Oc4ccc(F)cc4)CCN3C2=O)cc1 | 10 | -10 | 0 | 0
CCN(CC)c1ccc(C2Nc3ccccc3NC3=C2C(=O)CC(C)(C)C3)cc1 (stereo not given) | 54* | 1 | 0 | 0
COc1ccc(-c2nc(C(N)=O)c3[nH]c(=O)n(-c4ccc(Cl)cc4)c3n2)cc1O | 51* | 6 | 0 | 0
O=C(NC1CCCC1)c1cc(-c2ccccc2)n[nH]1 | -47 | 11 | 1 | 0
Cc1cc(Nc2ccccc2)nc(N2CCN(C(=O)C(C)(C)C)CC2)n1 | 32* | -5 | 1 | 0
N=C1C(c2nc3ccccc3s2)=C(O)CN1/N=C/c1ccc(O)c(O)c1O | -11 | 56* | -1 | 0
CCOC(=O)c1ccccc1NC(=O)CN1CCN(Cc2nc3ccccc3[nH]2)CC1 | 4 | 0 | 0 | 0
COc1ccc(CC(=O)N2CCC3(CC2)OCc2ccccc2O3)cc1OC | 55* | 7 | 0 | 1
COc1cc(C(=O)/C=C/c2ccc(F)cc2)ccc1O | 66* | -14 | 0 | 0
Cc1sc(NC(=O)COc2ccccc2)c(C(N)=O)c1C | -74 | 25 | 1 | 0
Cc1ccc(S(=O)(=O)N2CCc3ccccc32)cc1[N+](=O)[O-] | 56* | 13 | 2 | -1
O=C(O)c1ccc(/C=C2/NC(=O)N(c3ccc(Cl)cc3)C2=O)cc1 | -7 | -20 | 1 | 0
SMILES | TEAD-YAP inh | MITF primary | GPR151 ag | FBW7 act
CC(C)Cn1cc(C(=O)N2CCCC2)c2c3ccccc3n(C)c2c1=O | -2 | -2 | -1 | 0
O=C(CSc1nnnn1-c1ccccc1)Nc1cccc(NC(=O)C23CC4CC(CC(C4)C2)C3)c1 | 72* | 8 | -1 | 0
COc1ccc(NC(=O)CSc2nc3ccccc3o2)cc1OC | 33* | 1 | -2 | 0
Nn1c(SCc2ccccc2Br)nnc1C(F)(F)F | 3 | -2 | 2 | 0
CCOC(=O)CSc1nc2c(cc1C#N)CCCCC2 | -50 | 8 | 0 | 0
CCOC(=O)c1c(NC(=O)CC)sc2c1CCC/C2=N\O | -6 | 8 | 1 | 0
COc1ccc(-c2nc(NCCc3ccc(O)cc3)c3ncn(-c4ccsc4)c3n2)cc1 | 56* | 12 | 2 | 0
O=C(/C=C/c1ccccc1Cl)Nc1cccc(O)c1 | 38* | 11 | -2 | 0
COCC1CCCCN1C(=O)c1cc(COc2ccc3ncccc3c2)on1 (stereo not given) | 42* | 1 | 2 | 0
O=c1oc2cc(O)ccc2cc1-c1ccc(Cl)cc1 | 42* | -17 | -12 | 1
CCN(CC)c1nc(C)nc2sc(C(=O)Nc3ccc(Oc4ccccc4)cc3)c(C)c12 | -11 | -12 | 0 | 0
Nc1ccc(-c2cc3ccccc3oc2=O)cc1 | 70* | -4 | 0 | 0
O=C(NCCCc1ccccc1)C1CCN(C(=O)N2CCOc3ccc(Cl)cc32)CC1 | 8 | 6 | 4 | 0
CNc1nc(-c2ccccc2O)nc(-c2ccccc2O)n1 | 7 | 3 | 0 | 1
CCSc1nc2scc(C(F)(F)F)n2c(=O)c1C(=O)N1CC(C)CC(C)C1 (stereo not given) | -19 | 4 | 1 | 0
CCN(CC)C(=O)CSc1nnc(N)s1 | -4 | -11 | 0 | 0
Cc1ccc(C(C)(C)C)c(OCCCn2ccnc2)c1 | -14 | 22 | -1 | 0
COc1ccc(Br)cc1/C=N\NC(=O)CNc1ccccc1C | -1 | -3 | 0 | 0
CC1CCCN(C2=NC(=O)/C(=C\c3ccc(N(C)C)cc3)S2)C1 (stereo not given) | 59* | 0 | 0 | 0
COc1ccc(NC(=O)COc2ccc(C(C)C)cc2)c(OC)c1 | 4 | -8 | 4 | 2.1*
N#Cc1cccc(OCCCN2CCC(=O)N(Cc3ccc(Cl)nc3)CC2)c1 | 9 | 11 | -1 | 0
Cc1nc(N)n2c(SCC(=O)Nc3ccccc3)nnc2c1Cc1ccccc1 | 0 | 4 | 1 | 0
CC(=O)N[C@@H](Cc1c[nH]c2ccccc12)C(=O)OCc1csc(-c2ccccc2)n1 | -12 | 0 | 0 | 0
COc1ccc(CCNC(=O)c2cccc(-c3ccc(C(=O)N4CCN(C)CC4)cc3)n2)cc1 | 9 | 19 | -2 | 0
Cc1ccc(SCCNC(=O)CCl)cc1 | 43* | -1 | 0 | 0
SMILES | TEAD-YAP inh | MITF primary | GPR151 ag | FBW7 act
COc1ccc(C2CC(C(F)(F)F)n3nc(C(=O)Nc4cccc(C(F)(F)F)c4)cc3N2)cc1 (stereo not given) | 0 | -6 | 0 | 0
COc1ccc(NC(=O)COc2c(C)ccc(C)c2C)cc1 | 46* | 5 | 2 | 0
O=C(CN1C(=O)C2CCCCC2C1=O)OCC(=O)N1CCc2ccccc21 (stereo not given) | -5 | -10 | -1 | 0
CC(C)NC(=O)CN(c1ccc(Br)cc1)S(C)(=O)=O | 16 | 3 | -1 | 1.9*
CC(C)N(CCNc1ncnc2nc(Nc3ccccc3)[nH]c12)C(C)C | -7 | 5 | -2 | 0
Cc1ccc(C(=O)Nc2ccc(O)c(C)c2)cc1 | 93* | -5 | -5 | 0
O=C1ON=C(c2ccccc2)/C1=C\c1ccccc1O | -6 | 68* | 1 | 0
CC(=O)Nc1cccc(-c2cccc3cnc(Nc4ccc(-n5cnc(C)n5)cc4)nc23)c1 | 57* | 21 | -1 | 0
CC(C)(C)C1CCc2onc(C(=O)NC3CCCC3)c2C1 (stereo not given) | 0 | 13 | 1 | 2.6*
CCC(=O)Nc1nc2c(Cl)c(Cl)ccc2s1 | 16 | -7 | 0 | 0
O=S(=O)(O)c1ccc2ccc3ccccc3c2c1 | -4 | -2 | 0 | 0
COc1ccc(OC)c(C2CC(=O)c3c([nH]c(C(=O)OC(C)C)c3C)C2)c1 (stereo not given) | 50* | 0 | 1 | 0
Cc1ccc2nsnc2c1S(=O)(=O)Nc1ccc(I)cc1 | 55* | 7 | -1 | 0
NNc1nc(OCC(F)(F)F)nc(N(c2ccccc2)c2ccccc2)n1 | 10 | 4 | 0 | 0
